From the supplement of paper PMC11417369
± gives the standard deviation of the averaged measurements. The full ranking holds about 25,000 sequences; the median of “ln(normalized median fluorescence intensity)” is about 8.9, and the highest 2% start at about 10. This excerpt belongs to a sample that is enriched for the highest values.

The sequences below were run on PfAP2-LT AP2 domain (GST-tagged) (assay: gcPBM binding intensity (ln(normalized median fluorescence intensity)); higher = stronger DNA binding).
Outline: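 Binding intensity values are the highest Masliner-normalised natural-log median intensity among replicate spots of either probe orientation. The binding step lasted 1 h in 1× PBS with 1% milk, 0.2 mg/ml BSA, 0.5% salmon testes DNA and 0.03% Triton X-100, using GST-tagged P. falciparum DNA-binding domains expressed in E. coli on an Agilent 4 × 180k array of primer-extended double-stranded 36-bp intergenic genomic probes plus negative controls. Alexa488 anti-GST antibody and a 488 nm scan detected bound protein.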

Row | Sequence | gcPBM binding intensity (ln)
1 | GTTACACCAACAAACACACACACACCCACCCACAAA [CACACA_site2427] | 10.3 ± 0.16
2 | TATTTTATCATTTGCACACGCACACCGACATAAAAA [CACACA_site4348] | 9.26 ± 0.28
3 | TTTTTTTAATGATATTGTACATTAATAAAAAATATG [XGTACX_site1719] | 8.12 ± 0.59
4 | ATATATATATTTTTATGAGGCATAAGTAATATTTTT [TGCATGCA_negctrl_site317] | 8.53 ± 0.4
5 | AAAAAATATTGAAGTACACACATTATAAACTTTTTT [CACACA_site5029] | 8.86 ± 0.49
6 | GTGGAAAAAAATAATTGTACACAATAATAAATATAT [XGTACX_site2414] | 8.87 ± 0.45
7 | TTAACTATAATAAAATGTACATATGTAACATATATA [XGTACX_site7790] | 8.66 ± 0.4
8 | GTGCTAAAAGTATATGCACACACATATATATGCACA [CACACA_site8472] | 9.42 ± 0.31
9 | AAAACATACATATATACACACATATATATATATATA [CACACA_site1852] | 9.97 ± 0.53
10 | TACGGACATACTAACGGACACACGTAAGAAAAAAAA [CACACA_site602] | 9.03 ± 0.56
11 | AGCACACCCACAAAAACACACACAAAGGTGTTCTTA [CACACA_site8355] | 9.39 ± 0.42
12 | CAACATATATTAATATGTACATATATATAGATATAT [XGTACX_site4107] | 8.81 ± 0.44
13 | TTAAAAAAAAAACACACACACATACACATATATATA [CACACA_site3299] | 9.91 ± 0.2
14 | TTTTTTTTAGTATGAACACACATATAGATTATAAAA [CACACA_site7391] | 8.35 ± 0.41
15 | TTTTTTTTGGAATTCACACAAATATAACATGGGTAT [CACACA_site5185] | 8.7 ± 0.38
16 | TATAAAAAATAAAATACACACACATATATATATATA [CACACA_site8365] | 9.74 ± 0.28
17 | AAAAAAAATATATATGCACACACAAAAAAACAAATT [CACACA_site8349] | 9.48 ± 0.37
18 | ATATATATACCAAGTAGTACATTCTACAACTAATGT [XGTACX_site8653] | 8.79 ± 0.4
19 | CACACGCACGGACACACACACAAAAAAAAAAAGAAA [CACACA_site6378] | 9.34 ± 0.58
20 | AAGAAAATAGGGTTCATAGGATTATACTTTTGGAAT [TGCATGCA_negctrl_site80] | 8.59 ± 0.54
21 | ATTTAAATAATATGTACACACATTTAAAAAATTATA [CACACA_site2816] | 8.76 ± 0.44
22 | CAAGCACACGGACACACACACACACGCGCACGCACA [CACACA_site6307] | 10.3 ± 0.28
23 | TATAAATATACAAACACACATACAAACATATATATA [CACACA_site1120] | 9.24 ± 0.37
24 | AACACGCGCAGACACACACACACACCCACATATATA [CACACA_site2205] | 10.3 ± 0.27

Row | Sequence | gcPBM binding intensity (ln)
25 | CAAAAAAAATTATACACACACACACCCATATATATA [CACACA_site1044] | 10.04 ± 0.099
26 | TAACATATTAATAACATATTTATAATATATTAATAA [TGCATGCA_negctrl_site243] | 8.34 ± 0.43
27 | AATACCCATATCTTCACACATACATAATAAATTATA [CACACA_site5367] | 8.81 ± 0.36
28 | ATGATATGCAATTTAGTGCATAACAAAATTGGTATA | 8.79 ± 0.5
29 | CAGGCACTAATAAACACACACATATAAATATAAATA [CACACA_site6320] | 9.38 ± 0.59
30 | AATGGGTAAACATACACACACACATCTATATTTATA [CACACA_site7025] | 9.78 ± 0.4
31 | ATATATATATATATATGTACATATACACATGTGTGC [XGTACX_site168] | 10.14 ± 0.099
32 | TATGATACATAATATACATGCATACACAACATTCAG [TGCATGCA_site487] | 8.94 ± 0.37
33 | TAATAATAGTCTAATACATGCATCGATAACGGAACT [TGCATGCA_site98] | 8.82 ± 0.32
34 | TGAGGTAACTAAATATGTACGTAACGAAGATACATA [XGTACX_site8231] | 8.96 ± 0.5
35 | TTTTGAAGCTTTAAAACATATATATATATATATATA [CACACA_negctrl_site184] | 9.75 ± 0.41
36 | TATATATATTATAATACATGCGGTGATGAAAGTTAT [TGCATGCA_site924] | 9.07 ± 0.58
37 | TATTTTTTTGTGTTTGGTACACACGTTATAAAAAAT [XGTACX_site2655] | 8.8 ± 0.36
38 | ATAAATACAGATAACACACACATATATATATATATA [CACACA_site5431] | 10.225 ± 0.0071
39 | TACAGAATTGTATATAGTACATAAAACAATATATAT [XGTACX_site7275] | 8.88 ± 0.4
40 | ATTTAATTTTCCAAATGTACTTATATTTTTATGAAA [XGTACX_site6144] | 8.27 ± 0.4
41 | AATATGAACAGACACACACACACAAAAAAAAAAAAA [CACACA_site2012] | 9.9 ± 0.56
42 | CGTGGGAGCGGACACACACACACACCCATATATATA [CACACA_site4340] | 9.86 ± 0.41
43 | TAATTATGTACTATTATACACACGTTTAATTGTAAA [CACACA_site206] | 8.74 ± 0.42
44 | ATAATCCTTAAACACACACACACACTAATAAATAAA [CACACA_site8052] | 10.1 ± 0.25
45 | TGCAACAAAATAAACACACACACACCCCCACAAAAA [CACACA_site3388] | 10.36 ± 0.057
46 | TATATACACAAACACACACACACATACACCCACATA [CACACA_site8504] | 10.2 ± 0.16
47 | ATAAAACAAAGACACACACACATACACAAAAAAAAA [CACACA_site7752] | 9.99 ± 0.42
48 | GATATGTACTAATACACACACATATATATATATATA [CACACA_site1022] | 10.2 ± 0.23

Row | Sequence | gcPBM binding intensity (ln)
49 | TGATAATAAGCATACACACACACACCCAAAAAAAAA [CACACA_site721] | 10.2 ± 0.25
50 | AAAACACGCGGACACACACACACACGCCCACATATA [CACACA_site7105] | 10.1 ± 0.33
51 | AGAAAAGGACATATATGTACTTATCAATATAGAAAC [XGTACX_site1042] | 9.04 ± 0.48
52 | ATACGACAAATATAAAGTACAAGCTTGGTTTTTATA [XGTACX_site8103] | 8.88 ± 0.59
53 | CAAAAAATTCAACACACACACACACCGATAAATAAA [CACACA_site8330] | 10.11 ± 0.071
54 | TATATAAATAGACACACACACATATAAATATAAATA [CACACA_site6503] | 9.69 ± 0.32
55 | ATTAAACATACATATACACACACACCCACCCACCCA [CACACA_site8057] | 10.22 ± 0.071
56 | GATAAATTAAAACACACACACATATATATATATATA [CACACA_site3962] | 9.99 ± 0.042
57 | AATAATAAATATATATATATATATATATATATATTT [CACACA_negctrl_site786] | 9.04 ± 0.21
58 | AATATTTTTATATATATACACACTTACATATATATA [CACACA_site3609] | 8.91 ± 0.4
59 | ATAAGAAAAGGACACACACACAAAAAAAAAAAAAAA [CACACA_site7351] | 9.48 ± 0.51
60 | CACGCATACAGACACACACACACACCCATATATATA [CACACA_site636] | 10.2 ± 0.37
61 | AAAAAAAAAAAAAAAGCACACATCATATTTTAATTC [CACACA_site9109] | 8.87 ± 0.28
62 | CACACGCACGAACACACACACACACGCACGCACATA [CACACA_site6305] | 10.4 ± 0.13
63 | TGAACACGCACAAATACACACAAAAAAAATAAATAA [CACACA_site6257] | 9.31 ± 0.49
64 | AATTGTGCATTATATTGTACACGTGTTGTATATATT [XGTACX_site975] | 9.18 ± 0.33
65 | AAAAGAAAAAGAAAAACACACATAAATATAAATATA [CACACA_site1879] | 8.93 ± 0.64
66 | TACTGATCTTTCTAGGTGCGCTGCTACCATTATCGT [GTGCAC_site9538] | 8.99 ± 0.49
67 | AAAAAAAAAACATACACACACATATAGATTTATATG [CACACA_site6847] | 9.31 ± 0.35
68 | TATTCCCCCCAACACACACACACACCGACATACCAC [CACACA_site8723] | 10.8 ± 0.26
69 | AACAAAAATGAAAAAACACACATAACATATATAAAT [CACACA_site740] | 9.27 ± 0.41
70 | ATCATAATTTATTATACACACAATACGTGACCTATT [CACACA_site6977] | 9.24 ± 0.47
71 | AATGTATATAATATTAATATGTAAATATATAATCAA [CACACA_negctrl_site1683] | 8.72 ± 0.39
72 | TATATATATATATATACATGCATCATTGTTCACCTT [TGCATGCA_site177] | 10.2 ± 0.35

Row | Sequence | gcPBM binding intensity (ln)
73 | GATAAAATAGGACCATATTCTTTAAAACGATAAAAT [XGTACX_negctrl_site405] | 8.73 ± 0.51
74 | GAATATTAAACAAACACACACACATATATTTATATA [CACACA_site7563] | 9.73 ± 0.27
75 | AAAAAAAAAAAACACACACACACATAAATATATATA [CACACA_site149] | 10.1 ± 0.18
76 | TGCAAGGAAAAACACACACACACATAAATGTATATA [CACACA_site751] | 9.79 ± 0.25
77 | AAAAATTAAAAGAAAATACACACCTGTGGGTGCTTA [CACACA_site1988] | 8.54 ± 0.47
78 | AAAATAACGAGTCAAACACACATATTTATATTTATA [CACACA_site7050] | 8.95 ± 0.45
79 | TATAATATAAGGATCACACACAAACAGACATATATA [CACACA_site557] | 9.49 ± 0.37
80 | AATGTACACCCACCCACACACAAACAAATATATATA [CACACA_site5521] | 10.1 ± 0.4
81 | CAAACACCCAAACACACACACACATACATACATACA [CACACA_site8044] | 9.98 ± 0.15
82 | TCTTTTTTTTTTACTAGTACTTAAAAAAAAAATATG [XGTACX_site4395] | 8.28 ± 0.55
83 | TTCCCATGTAATATTAAACACACACCCATATAACAC [CACACA_site7905] | 9.505 ± 0.078
84 | GGAATATTTATACATACACACATATATTTATTTATA [CACACA_site6883] | 8.91 ± 0.38
85 | AAAAAAAAAAAAAAAACACACAAACAAATGAATAAA [CACACA_site5769] | 8.89 ± 0.5
86 | TAAATTTATAGACACACACACATATAAATAAATATA [CACACA_site6530] | 9.71 ± 0.22
87 | AAAAAAAAAAAAGAAACACACATATATATATATATA [CACACA_site140] | 9.9 ± 0.071
88 | AAATTATAATTAGGAACACACATATATATATATATA [CACACA_site3098] | 9.78 ± 0.29
89 | CCATAAAAAGGATACACACACACACGCACATATATA [CACACA_site6550] | 9.92 ± 0.11
90 | CAAAAGAAGGTAAACACACACACACCCATACAAAAA [CACACA_site3765] | 10.1 ± 0.43
91 | TTATGATCATTTATATGTACACATAATTTTTGTGCT [XGTACX_site5568] | 9.03 ± 0.44
92 | TACCCACTAAAATACACACACACACCCACATATATA [CACACA_site6141] | 10 ± 0.42
93 | ATATTTAGGAAAAATAGTACACATTTAAATAATAAT [XGTACX_site7989] | 8.68 ± 0.47
94 | TATAAAGGTGAAATTTGTACATAGTCATTTTTTAAT [XGTACX_site4811] | 8.52 ± 0.42
95 | CATACATATAAACACACACACACACCCACCCACAAA [CACACA_site8059] | 10.4
